± gives the standard deviation of the averaged measurements. Whole data set: some 25,000 sequences, median “ln(normalized median fluorescence intensity)” near 8.6, cut for the highest 2% near 10. The list comes from a sample in which the highest values are over-represented; it also holds similar and randomly drawn sequences.
system: PfAP2-EXP AP2 domain (GST-tagged); experiment: gcPBM binding intensity (ln(normalized median fluorescence intensity)); higher = stronger DNA binding
Outline: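 Binding of GST-tagged P. falciparum DNA-binding domains, expressed in E. coli and used at about 25 μg on average, was carried out for 1 h in 1× PBS containing 1% milk, 0.2 mg/ml BSA, 0.5% salmon testes DNA and 0.03% Triton X-100. The target was an Agilent 4 × 180k array of primer-extended double-stranded 36-bp intergenic genomic probes plus negative controls, read with Alexa488 anti-GST antibody at 488 nm. Binding intensity is the highest Masliner-normalised natural-log median intensity across replicate spots of either probe orientation.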

Sequence	gcPBM binding intensity (ln)
TATATTTACTTATGAAGTACATATATATATATATAT [XGTACX_site5069]	10.3 ± 0.21
AAGTTTTTTTCTTTTTTTCTCTCTTTTTTTTTTTTT [XGTACX_negctrl_site613]	8.19 ± 0.51
TATATATATATATGATGTACACATTTTATTATTTGT [XGTACX_site1147]	9.94 ± 0.31
TATATATATAAACACACACACATATATATATATATA [CACACA_site4584]	10.1 ± 0.35
ATAATATATAATATAGTGCATTATTTATTAATTAAT [GTGCAC_site9852]	8.56 ± 0.085
TTTTGTTTAAAAAAAAAAAACAAAAAAAAGCAATTA [CACACA_negctrl_site314]	8.32 ± 0.51
ATTATACTTTCCATTCGTACATATATAAATAAATAA [XGTACX_site6245]	8.93 ± 0.35
AAATATACATACATATGTACATATATATATATATAT [XGTACX_site8202]	10.1 ± 0.45
AAATAAAGAAATATATGTACATATATATATATATAT [XGTACX_site5131]	10.4 ± 0.28
TTCTAATATTTTTGCACACTAAACAATAAATTTCCT [CACACA_site3944]	8.885 ± 0.078
TATATAAATATAATATGTACATATAATATGTATATA [XGTACX_site8120]	8.36 ± 0.26
TAAGGTAGTTCTGTATCACACACATATATATATATA [CACACA_site8693]	10.1 ± 0.26
TATATATTATATATATGTACTTATTTATTAATTTAT [XGTACX_site5253]	8.29 ± 0.25
TATACATATTTGTATTGTACATAAACTAAATCTTCA [XGTACX_site610]	8.21 ± 0.36
CATATACATTGTATATGTACATATATATATATATAT [XGTACX_site3772]	10.1 ± 0.36
AGTATACAGATATATACACACATATATATATATATA [CACACA_site4323]	10 ± 0.41
AATAAAAATAAAAATTGTACACTTTTTTAATATTTA [XGTACX_site892]	8.11 ± 0.25
TATTATATATTAAATGCATGTAAAAATAATATTAAA [TGCATGCA_site643]	9.24 ± 0.44
AACATTATAAGACACACACACACATATATATATATA [CACACA_site8259]	10.1 ± 0.39
TATTATTTTTCATATGCATGCAAAAATAAAAAAATA [TGCATGCA_site350]	9.63 ± 0.35
CATATTCCCCCCCACACACACACACCCATACATACC [CACACA_site2303]	11.1 ± 0.18
TCCTTAAAAATCTAAAAAGAAAAAAACATATATTTT [GTGCAC_negctrl_site123]	8.04 ± 0.45
TATTTTAACTTCTCATGTACATATATTATGTCTATA [XGTACX_site249]	9.01 ± 0.39
TTTTTTTTTTTTTTATGTACGAAAGAAAAGCACATA [XGTACX_site8261]	8.57 ± 0.27
TCATGGAATATTTAAAGTACAAAAAGTGTTCTTTAC [XGTACX_site715]	8.21 ± 0.3
AAGTTGGAAAGGTTATGTACTTATTTTTTAAAATAA [XGTACX_site204]	8.27 ± 0.45

Sequence	gcPBM binding intensity (ln)
AAATTAATATATAAAAGTACCCATATATTTAATATA [XGTACX_site3551]	8.21 ± 0.39
AATGAATAATTATTTTGTACATAATATTATATTTAT [XGTACX_site5350]	8.34 ± 0.36
GGATTTATTATATATACACACATACAGATATATATA [CACACA_site5222]	8.48 ± 0.3
ATAAAAAAATCAGACACACACACGTAAACACATACA [CACACA_site5529]	8.76 ± 0.57
TTTGAAATGATATATAAACACACATATATATATATA [CACACA_site9170]	10.3 ± 0.4
CATAAACTTTATAACACACACTTATAAATATAAATA [CACACA_site6646]	8.41 ± 0.4
TCTGTGTTTTTGGGTACACACAAATAGCTTGTATAT [CACACA_site4002]	8.72 ± 0.19
ATATTATATAATAATGCATGCACCTTATTTTCATTT [TGCATGCA_site405]	10.2 ± 0.44
TACACAAGCAGACACACACACATATATATATATATA [CACACA_site1270]	10.1 ± 0.53
TGTAATCTGGAGAAAAGTACACAGTATCTGGTAGCT [XGTACX_site2039]	8.53 ± 0.34
ATATAAATAATATAAATACACACTAAAAAAAATATA [CACACA_site542]	8.72 ± 0.51
GATTATATTATATATTAAATATAAATATGTATTATA [TGCATGCA_negctrl_site66]	8.04 ± 0.42
AATGGTAATCCACATACACACACACCGACACATATA [CACACA_site8876]	8.72 ± 0.49
TTTAATAATATTTAGGTGCTATATATTATATGTATA	8.32 ± 0.21
GGTATACACAAGTATACACACATATATATATATATA [CACACA_site9063]	10.2 ± 0.22
ATATATGGGGCGCAGGAAAAGAGTTTTGGAAATAAA [CACACA_negctrl_site1265]	9.08 ± 0.49
ATATAATTCAAATACAGTACATATACAATATATACA [XGTACX_site1191]	8.21 ± 0.3
ATATATGATGTATTTGTGCACATATATATATTATTA [GTGCAC_site9471]	8.75 ± 0.028
ATTTAGAAAAATAAAACACACATATAGATGTAAATA [CACACA_site7853]	8.57 ± 0.58
TATATATAATTATAAGAACACACATATATATATATA [CACACA_site8786]	10.2 ± 0.18
TACATTTAAAAAAAAACACACATATATATATATATA [CACACA_site2535]	10.3 ± 0.33
TTATTTTTCAATGAAAAGGATTATATATATATATAT [CACACA_negctrl_site757]	10.2 ± 0.13
TATGTAATGTTTACAACACACAAATTATAAATACAA [CACACA_site1771]	8.38 ± 0.4
GTTAATATACTTAATACACACACGAATATATATAAA [CACACA_site1181]	8.69 ± 0.35
AACTTATTAAGCCCTCCACATTTCTCTACTACAACT [CACACA_negctrl_site1552]	8.61 ± 0.43
GTATAAAAGTTATATACACACAACAGAATTACATAT [CACACA_site6212]	8.68 ± 0.49

Sequence	gcPBM binding intensity (ln)
ATTTAAAAAAAAACGGAATTTTTTTTTTTTTTAAAG [XGTACX_negctrl_site91]	8.06 ± 0.51
AAGAAAAGCAAACAAGTGCATAATAACAAAAAAAAT [GTGCAC_site9725]	9.13 ± 0.46
ATCATATTTTTATGTGTGCACTTTTTTTTTTTTTTT [GTGCAC_site9555]	9.02 ± 0.099
ATATTTAAATATATTTATATATATAAAAAAAAATAT [GTGCAC_negctrl_site312]	8.56 ± 0.39
ATAATGTTTTATAATACACACATTATGTATATAAAT [CACACA_site4077]	8.36 ± 0.38
TTTTTTTTTGGGGGTGCATGCAAGACATATATTTAA [TGCATGCA_site228]	10.43 ± 0.028
TTTTTTTTTTTGATGGTGCAATATATTAAATAGAAA	8.86 ± 0.28
AAAAAAAAAAAGAAGGGTACATATTATATATAATAT [XGTACX_site6204]	8.59 ± 0.48
AATAATATACCTCTTGTGCACATATTAAAAGTTCAT [GTGCAC_site9536]	8.97 ± 0.22
AGAATATTTATATGATGTACTTATATATATATATAT [XGTACX_site3021]	9.97 ± 0.47
AATAAATAAGCAACATGTACATACAAATATATACAT [XGTACX_site8529]	8.48 ± 0.35
TATAAACATAAATATACACACAAACATATATGTATT [CACACA_site8324]	8.51 ± 0.42
CACAGTGATATAAAAACACACATGAATTCTAATTTC [CACACA_site6884]	8.3 ± 0.21
TAAATTTAGAAACACACACACATATATATATATATA [CACACA_site847]	10.3 ± 0.4
AAAATAATTGTTTACACACCCATTTGTAATTTTACC [CACACA_site3614]	8.54 ± 0.37
ATAATATATATATATAGTACATATATATAATATTCT [XGTACX_site2445]	8.2 ± 0.24
AAAAAAAAAAAAAAAACACACATATATATATATATA [CACACA_site2436]	10.4 ± 0.11
TTTTTTCTTTCTTTCAAACACACATTAATTTTATTC [CACACA_site2733]	8.66 ± 0.49
ATAAATATCATATATATACACACGTAATACATAATA [CACACA_site4001]	8.4 ± 0.44
TATATATATATATATGTGCACATTTTATTAAAATGT	10.2 ± 0.34
AACCATTATTTCTCTACACACATTTATGTCATTTAC [CACACA_site1499]	8.86 ± 0.56
TATAAGAGAAGAAGAAAAAAAAGGTTTCTATAGAAA [XGTACX_negctrl_site421]	8.76 ± 0.52
ATGCAATAATAATATTGTACGCATATATTTTTTACT [XGTACX_site3384]	8.41 ± 0.3
TATTTCATATGAAGAAGTACTATTAATAATTTCCTT [XGTACX_site6587]	8.3 ± 0.28
TTAAAACATATTTTGAATTAATATATTTTAATATTA [XGTACX_negctrl_site148]	7.72 ± 0.39
AAGAACAGAACGTACACACACATATATATATATATA [CACACA_site3457]	10.2 ± 0.23

Sequence	gcPBM binding intensity (ln)
TATGATTTTTATATATGTACGTATGGTGTTTTACAA [XGTACX_site6100]	8.8 ± 0.42
CAAAATTAATAAGTCACACACACATATATAATATAT [CACACA_site798]	8.73 ± 0.45
AAAAAAAACGGACACACACACATACCCATACATACA [CACACA_site5574]	8.78 ± 0.49
TAAAATGTACAGGACGCACACACATATATATATATA [CACACA_site3673]	10.1 ± 0.22
ATAATAATTTAATACATACACACGTATATCTTTTTT [CACACA_site2041]	8.45 ± 0.4
AAACTTTTTTTAAAAACACACATATATATTTATATA [CACACA_site4092]	8.36 ± 0.41
AACCATTGGGAAAGGGTGCACATATATATATATATA	10.8 ± 0.35
CATATTATATTCTGCTTACACACATATATATATATA [CACACA_site3059]	10.1 ± 0.42
GTATATATTTTGTATTCATTTGTCACATATAATAGA [CACACA_negctrl_site506]	8.69 ± 0.5
TGCATACTTTTGTAAGTGCATAAAATCGTACCATGC	8.71 ± 0.11
AATAAAATATAAACATTATATATATATATATATATA [GTGCAC_negctrl_site58]	10.3 ± 0.38
ATAAATAATATAAATACACACTAAAAAAAATATATA [CACACA_site4456]	8.62 ± 0.54
ATATATATATATAAAGGTACACATTTATTAAATATA [XGTACX_site7102]	10.1 ± 0.12
TTTTAATGAAAACACACACACACATATATATATATA [CACACA_site5295]	10.3 ± 0.11
TGATGAAAATTTTTCTGTACAAAAAGTATGAAGGTA [XGTACX_site8901]	8.88 ± 0.38
AAAATATAATATAATGCACACATAAAAAAAAAAAAA [CACACA_site7989]	8.52 ± 0.49
TTTAATAATATAATGTGTACTTAAAAATTTATATAT [XGTACX_site5821]	8.29 ± 0.21
TTTTTATATTCCCCCAGTACATATATAATAGTAGTA [XGTACX_site7927]	10 ± 0.3
TGAATATTTCTATATACACACATATATATATATATA [CACACA_site3451]	10.3 ± 0.12
TGTGCACGCATATACACACACAAATACAATGATAAA [CACACA_site6656]	8.65 ± 0.36
TATATATATATATATACACACATACAGATATATATT [CACACA_site4629]	10.2 ± 0.36
ACATGTACAGAAATTTATATATATATATATATATAT [CACACA_negctrl_site1584]	10.3 ± 0.33
ACATATTATATATGTGTGCACATATATATATATTTA [GTGCAC_site9591]	8.47 ± 0.13
